In test [1] the test system is Plasmodium falciparum Sir2 (PF13_0152, Sir2A). In words: pfSir2 binders on small-molecule microarrays, primary screen, biochemical, small-molecule microarray, 635 nm fluorescence (AID 1098).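 Also: score merges spot fluorescence intensity with its signal-to-noise ratio.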 Conditions: small-molecule microarray binding, fluorescence 635 nm; higher = more signal.
Test [2] can be described thus: small-molecule microarray binders of probe aDKK1, primary screen, biochemical, biotinylated probe, 635/667 nm fluorescence (AID 1099).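 Also: score merges 667nm spot fluorescence with signal to noise across triplicate slides.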 Conditions: higher = more signal.
The nature of test [3]: small-molecule microarray binders of probe aCHRDL2, primary screen, biochemical, biotinylated probe, 635/667 nm fluorescence (AID 1100). Conditions: higher = more signal.
Test [4] in a line: splicing luciferase reporter signal modulators, primary screen, spliceosome inhibition project, cell-based, HEK293, splice +/- reporter (AID 1101).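 Also: HEK293 cells carrying a splicing-competent luciferase reporter gene; test concentration not given here.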 The settings on record: luminescence, 24 h, higher = more signal, called active from +8 up or from −8 down. In general terms: Reporter assays use an easily measured gene product as a stand-in for the process of interest.
The target in test [5] is Fibroblast growth factor 10 (Homo sapiens) (UniProt O15520). In words: FGF10 binders on small-molecule microarrays, primary screen, biochemical, small-molecule microarray, 635 nm fluorescence (AID 1102). Conditions: FGF10 binding, fluorescence 635 nm, higher = more signal.
Sequence of Fibroblast growth factor 10 (Homo sapiens) (O15520 whole entry, looked up): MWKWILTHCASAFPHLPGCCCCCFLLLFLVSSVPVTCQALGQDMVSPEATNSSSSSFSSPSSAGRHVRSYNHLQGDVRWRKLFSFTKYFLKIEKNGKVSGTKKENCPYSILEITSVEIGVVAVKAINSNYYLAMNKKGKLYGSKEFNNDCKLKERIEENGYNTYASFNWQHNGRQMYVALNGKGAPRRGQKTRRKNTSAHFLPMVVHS
Test [6] relates to glycogen synthase kinase-3 (GSK3A per assay name; protocol says GSK3B). Briefly: GSK3 binders on small-molecule microarrays, primary screen, biochemical, small-molecule microarray, 635 nm fluorescence, GSK3A (AID 1103). Also: the record names both GSK3A and GSK3B. Conditions: small-molecule microarray binding, fluorescence 635 nm; higher = more signal.
In test [7] the target is Epidermal growth factor receptor (Homo sapiens) (UniProt P00533). Briefly: EGFR binders on small-molecule microarrays, primary screen, biochemical, small-molecule microarray, 635 nm fluorescence (AID 1104).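 Also: score merges 667 nm emission intensity with spot signal to noise over triplicate slides.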 The settings on record: EGFR binding, higher = more signal.
Sequence of Epidermal growth factor receptor (Homo sapiens) (P00533 whole entry, looked up): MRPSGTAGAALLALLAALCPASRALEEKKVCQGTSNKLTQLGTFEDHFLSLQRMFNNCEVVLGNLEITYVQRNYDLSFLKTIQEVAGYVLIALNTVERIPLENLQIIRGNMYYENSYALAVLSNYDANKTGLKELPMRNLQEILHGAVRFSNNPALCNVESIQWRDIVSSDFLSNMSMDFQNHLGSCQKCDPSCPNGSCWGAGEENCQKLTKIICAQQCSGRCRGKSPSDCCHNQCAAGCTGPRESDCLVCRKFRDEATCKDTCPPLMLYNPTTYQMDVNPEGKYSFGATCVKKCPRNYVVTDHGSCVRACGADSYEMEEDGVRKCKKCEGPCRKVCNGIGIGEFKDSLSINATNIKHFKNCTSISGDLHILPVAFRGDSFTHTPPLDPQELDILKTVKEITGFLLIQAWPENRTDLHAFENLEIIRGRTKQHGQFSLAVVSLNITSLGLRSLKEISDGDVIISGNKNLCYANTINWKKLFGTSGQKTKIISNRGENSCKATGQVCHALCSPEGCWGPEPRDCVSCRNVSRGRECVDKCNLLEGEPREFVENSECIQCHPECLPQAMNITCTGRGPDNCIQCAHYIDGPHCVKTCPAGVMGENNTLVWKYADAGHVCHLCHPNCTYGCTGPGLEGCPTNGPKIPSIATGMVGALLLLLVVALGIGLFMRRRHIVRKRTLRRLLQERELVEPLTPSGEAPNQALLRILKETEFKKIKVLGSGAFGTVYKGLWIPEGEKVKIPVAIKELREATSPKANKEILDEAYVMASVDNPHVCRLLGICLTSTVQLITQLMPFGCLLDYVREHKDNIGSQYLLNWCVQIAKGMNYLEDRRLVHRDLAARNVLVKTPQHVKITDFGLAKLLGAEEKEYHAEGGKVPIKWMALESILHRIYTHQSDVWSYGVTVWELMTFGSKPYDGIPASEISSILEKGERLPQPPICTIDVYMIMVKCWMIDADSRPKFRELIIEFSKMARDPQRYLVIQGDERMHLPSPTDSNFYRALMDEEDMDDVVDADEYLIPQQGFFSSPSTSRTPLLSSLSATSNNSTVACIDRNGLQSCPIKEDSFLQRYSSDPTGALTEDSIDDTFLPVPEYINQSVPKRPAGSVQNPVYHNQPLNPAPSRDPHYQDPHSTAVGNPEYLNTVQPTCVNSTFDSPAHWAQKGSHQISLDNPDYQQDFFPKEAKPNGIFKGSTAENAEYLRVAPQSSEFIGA
In test [8] the target is Follistatin-related protein 3 (Homo sapiens) (UniProt O95633). In words: FSTL3 binders on small-molecule microarrays, primary screen, biochemical, small-molecule microarray, 635 nm fluorescence (AID 1105).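 Also: score merges emission near 667 nm and signal to noise per printed spot across three slides.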 The settings on record: FSTL3 binding, higher = more signal.
Sequence of Follistatin-related protein 3 (Homo sapiens) (O95633 whole entry, looked up): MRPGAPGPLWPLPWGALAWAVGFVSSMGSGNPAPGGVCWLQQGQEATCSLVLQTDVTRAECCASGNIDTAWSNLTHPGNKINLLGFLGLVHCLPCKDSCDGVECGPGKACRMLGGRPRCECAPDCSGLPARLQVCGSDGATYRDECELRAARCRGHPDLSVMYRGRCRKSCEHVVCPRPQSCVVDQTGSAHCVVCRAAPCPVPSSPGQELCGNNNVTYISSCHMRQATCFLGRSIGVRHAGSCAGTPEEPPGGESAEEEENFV
The target of test [9] is Dickkopf-related protein 1 (Homo sapiens) (UniProt O94907). Briefly: DKK1 binders on small-molecule microarrays, primary screen, biochemical, small-molecule microarray, 635 nm fluorescence scan (AID 1106).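 Also: score merges emission near 667 nm with signal to noise over three replicate slides.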 Conditions: DKK1 binding, higher = more signal.
Sequence of Dickkopf-related protein 1 (Homo sapiens) (O94907 whole entry, looked up): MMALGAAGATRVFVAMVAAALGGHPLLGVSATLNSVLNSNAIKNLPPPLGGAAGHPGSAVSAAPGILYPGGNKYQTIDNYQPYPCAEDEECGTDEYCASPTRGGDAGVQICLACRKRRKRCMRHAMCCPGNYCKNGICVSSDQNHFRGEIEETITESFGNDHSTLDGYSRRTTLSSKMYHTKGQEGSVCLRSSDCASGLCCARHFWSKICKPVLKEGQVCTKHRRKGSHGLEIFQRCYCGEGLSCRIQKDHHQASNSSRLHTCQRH
Test [10] deals with Inhibin beta A chain (activin A). Briefly: INHBA (activin A) binders on microarrays, primary screen, biochemical, small-molecule microarray, 635 nm fluorescence scan (AID 1107).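 Also: mouse activin A protein probed at 4.33 µg/mL on printed slides; score merges bound-protein fluorescence near 667 nm with spot signal-to-noise.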 The settings on record: small-molecule microarray binding, higher = more signal.
The test system of test [11] is Human papillomavirus type 1a protein E7 (residues 44-93). Briefly: HPV1a E7 fragment binders on microarrays, primary screen, biochemical, small-molecule microarray, residues 44-93, 635 nm fluorescence (AID 1108).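 Also: E7 fragment applied at 1 µg/mL in TBST for 1 h at 4 C; score combines spot fluorescence with its signal to noise ratio.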 Conditions: small-molecule microarray binding, fluorescence 635 nm; higher = more signal.
The nature of test [12]: modulators of HCV replicon luciferase signal, primary screen, HCV replication inhibitor project, Huh7 cells, luciferase reporter (AID 1109).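 Also: huh7 hepatoma cells harbouring a luciferase neomycin HCV replicon reporter; luciferase luminescence as measure of HCV replicon replication; test concentration not given here.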 The settings on record: 48 h, higher = more signal. (A replicon is a self-replicating genome or part of one, used to study replication in cells.)
Test [13] has as its target Left-right determination factor 2 (Homo sapiens) (UniProt O00292). In words: LEFTY2 binders on small-molecule microarrays, primary screen, biochemical, small-molecule microarray, 635 nm fluorescence scan (AID 1110). The settings on record: LEFTY2 binding, higher = more signal.
The target of test [14] is Calmodulin-1 (Homo sapiens) (UniProt P0DP23). In words: CALM1 binders on microarrays, EGTA buffer, profiling panel, biochemical, small-molecule microarray, Cy5-labelled CALM1 (AID 1111).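 Also: labelled calmodulin applied in Tris saline Tween buffer holding calcium plus EGTA and DTT.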 Conditions: Cy5-CALM1 binding fluorescence, higher = more signal.
The target is the same in test [15]. Briefly: calcium-bound CALM1 binders on microarrays, profiling panel, artefact control for SMM control-protein annotation, biochemical, small-molecule microarray, Cy5-labelled CALM1, plus calcium (AID 1112).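 Also: score merges spot fluorescence with signal to noise from triplicate slides.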 The settings on record: Cy5-CALM1 binding fluorescence, higher = more signal.
Test [16] is described as follows: small-molecule microarray binders of probe aWnt5a, primary screen, biochemical, biotinylated probe, 635/667 nm fluorescence (AID 1113).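 Also: score merges 667 nm fluorescence intensity with signal-to-noise per printed feature.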 The settings on record: higher = more signal.
Test [17] can be described thus: small-molecule microarray binders of probe aShh, primary screen, biochemical, biotinylated probe, 635/667 nm fluorescence (AID 1114).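 Also: probe is biotin-labelled aShh protein from a stem cell growth factor screen; measures binding of labelled protein to compounds printed on the slide; score merges feature fluorescence at 667 nm with signal-to-noise.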 The settings on record: higher = more signal.
Test [18] in a line: small-molecule microarray binders of probe aNog, primary screen, biochemical, biotinylated probe, 635/667 nm fluorescence (AID 1115).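 Also: probe is biotinylated aNog protein used at 0.15 µg/mL for 1 h at 4 C; z-score combines 667 nm fluorescence of each spot with its signal to noise.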 The settings on record: higher = more signal.
The target of test [19] is Torsin-1A-interacting protein 1 (Homo sapiens) (UniProt Q5JTV8). Briefly: LAP1 binders from COS7 cell lysate, primary screen, small-molecule microarray, 635/667 nm fluorescence (AID 1116). Conditions: COS7-hLAP1 lysate binding, 635 nm fluorescence, higher = more signal.
Sequence of Torsin-1A-interacting protein 1 (Homo sapiens) (Q5JTV8 whole entry, looked up): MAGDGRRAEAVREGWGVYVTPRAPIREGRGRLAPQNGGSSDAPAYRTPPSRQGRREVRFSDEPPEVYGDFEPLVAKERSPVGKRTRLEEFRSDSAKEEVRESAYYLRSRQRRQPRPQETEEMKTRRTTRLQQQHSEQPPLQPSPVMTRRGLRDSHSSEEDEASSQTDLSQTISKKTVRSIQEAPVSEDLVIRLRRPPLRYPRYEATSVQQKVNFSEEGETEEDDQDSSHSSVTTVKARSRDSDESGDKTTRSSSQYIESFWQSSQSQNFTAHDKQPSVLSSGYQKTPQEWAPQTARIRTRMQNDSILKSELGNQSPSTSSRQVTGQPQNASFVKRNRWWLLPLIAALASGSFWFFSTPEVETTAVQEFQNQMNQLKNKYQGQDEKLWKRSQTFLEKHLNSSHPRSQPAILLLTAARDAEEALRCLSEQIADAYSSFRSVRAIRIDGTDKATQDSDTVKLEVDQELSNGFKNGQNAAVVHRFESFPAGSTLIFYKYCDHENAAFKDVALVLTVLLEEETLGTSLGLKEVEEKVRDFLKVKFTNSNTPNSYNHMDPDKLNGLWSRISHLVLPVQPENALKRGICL
In test [20] the target is Alpha-bungarotoxin (Bungarus multicinctus) (UniProt P60615). In words: alpha-bungarotoxin binders on microarray, profiling panel, artefact control for SMM control protein annotation, biochemical, small-molecule microarray, Alexa647 label, 635/667 nm fluorescence (AID 1117). The settings on record: alpha-BTX-A647 binding fluorescence, higher = more signal.
Sequence of Alpha-bungarotoxin (Bungarus multicinctus) (P60615 whole entry, looked up): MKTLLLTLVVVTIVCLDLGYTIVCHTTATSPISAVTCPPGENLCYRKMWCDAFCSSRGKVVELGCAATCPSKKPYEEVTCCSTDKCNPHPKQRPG

The structures appear in SMILES notation. Activity calls are given as the source filed them.

Sequence of Left-right determination factor 2 (Homo sapiens) (O00292 whole entry, looked up): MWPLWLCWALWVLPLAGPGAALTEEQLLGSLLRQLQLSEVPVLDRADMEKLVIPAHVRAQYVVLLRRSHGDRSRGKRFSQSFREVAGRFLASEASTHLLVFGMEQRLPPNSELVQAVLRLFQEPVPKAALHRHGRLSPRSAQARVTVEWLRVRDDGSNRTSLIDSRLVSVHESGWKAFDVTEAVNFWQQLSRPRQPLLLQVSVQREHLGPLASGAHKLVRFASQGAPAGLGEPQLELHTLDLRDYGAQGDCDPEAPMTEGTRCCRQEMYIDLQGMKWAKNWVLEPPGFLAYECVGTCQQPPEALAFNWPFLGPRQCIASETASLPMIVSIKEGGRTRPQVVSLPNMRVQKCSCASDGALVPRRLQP

Turning to `COC(=O)[C@@]1(Cc2ccc(F)cc2)[C@H]2c3cc(C(=O)N(C)C)n(Cc4ccsc4Br)c3C[C@H]2CN1C(=O)c1ccccc1`, the composite z-score in test [1] is 1.3; in test [2], 2.31; in test [3] it was 1.36; in [5] it was 1.16; in [6] it was 0.0579; in test [7] it was 1.51. The composite z-score is 0.369 in [8]; 0.0249 in test [9]; 0.5 in test [10]; -0.468 in test [11]; 0.648 in test [13]; 2.16 in test [14]. The composite z-score in test [15] is 0.981; in test [16] it was 1.37; in test [17], 2.15; in test [18], -0.0209; in test [19] it was 1.53; in [20], 0.427. For the same molecule, the z-score in [4] was -3.81 (inactive); in [12], -0.787.
`C[C@]12C(=O)N(CCO)[C@@H]3C(=O)N(c4ccc(Cl)cc4)CC=CC31O[C@@H]1/C=C\CCCOC(=O)C12` (stereo not given in full): the composite z-score in test [1] was -0.617; in [2], -0.128; in test [3] it was 0.776; in [5] it was -1.04; in test [6], -1.31; in test [7], -1.51. Also, the composite z-score in [8] was -1.03; in [9], -1.53; in test [10], 0.847; in test [11] it was -0.576; in [13], -1.59; in test [14] it was 0.409. Moreover, the composite z-score in test [15] is 0.186; in test [16], -0.18; in test [17], -0.154; in test [18] it was -0.153; in test [19], -0.759; in test [20], -0.181. In addition, the figures for the z-score in test [4] and in test [12] were 0.178 (inactive) and -0.445, respectively.
Take `COc1cccc(C)c1NC(=O)O[C@H]1[C@H](OC(=O)Nc2ccccc2)[C@@H](OC(=O)Nc2ccccc2)[C@@H](OC)O[C@@H]1CO`: the composite z-score was determined as 1.5 in [1]; 0.266 in test [2]; 0.553 in test [3]; 1.34 in test [5]; 0.927 in [6]; 0.191 in test [7]. In addition, the composite z-score in test [8] amounted to 1.48; in [9], 0.474; in test [10], 0.525; in test [11] it was 1.52; in [13], 0.508; in test [14], 1.13. Moreover, the composite z-score in test [15] is -0.271; in test [16], 0.0321; in test [17], 0.157; in [18], 0.0023; in test [19], 2.17; in test [20], 1.31. In addition, the z-score in [4] was 0.449 (inactive); in [12] it was -2.72.
Turning to `COCCOC(=O)N1C(=O)[C@@]2(c3cc(C#CCNC(N)=O)ccc31)[C@H](C(=O)Nc1nc3ccccc3s1)[C@H]1C(=O)O[C@H](c3ccccc3)[C@H](c3ccccc3)N1[C@@H]2c1ccc(O)cc1`, the composite z-score in test [1] was found to be 0.576; in [2], 0.406; in test [3], 0.774; in test [5], 0.777; in test [6] it was 1.06; in test [7] it was 0.195. Also, the composite z-score in test [8] is 0.783; in test [9], 0.393; in [10], 0.719; in test [11] it was 1.2; in test [13], 0.23; in [14] it was 0.68. Also, the composite z-score in [15] is 0.575; in test [16], -0.124; in test [17] it was 0.0483; in [18], -0.314; in test [19], 0.618; in [20], 1.6. Also, the z-score was 1.05 (inactive) in [4] and -1.21 in [12].
On to `COC(=O)C1(CC(C)C)C=C2C(=C(C)C(=O)C2C)CN1` (stereo not given), for which the composite z-score in [1] was -0.211; in test [2], 1.34; in [3], 1.14; in test [5], 0.069; in test [6] it was -0.279; in test [7], -0.155. Besides, the composite z-score in test [8] is 0.641; in test [9], -0.15; in test [10] it was 1.43; in test [11] it was -0.412; in test [13], -0.253; in [14] it was 0.0595. Also, the composite z-score in [15] turned out to be 0.89; in [16], 0.432; in test [17] it was 1.79; in test [18], 0.825; in test [19], 0.653; in test [20] it was 0.096. Besides, the z-score in test [4] is 1.68 (inactive); in [12], -1.01.
For the molecule `C=C(CCCC)/C(=C/C[C@@H](OC(C)=O)c1cccc(OCCO)c1)c1cc(C(=O)OC)ccc1OC`, the composite z-score is 1.31 in [1]; -0.113 in test [2]; 0.0282 in [3]; -0.004 in test [5]; -0.657 in test [6]; -0.347 in [7]. The composite z-score was 0.212 in [8]; -0.08 in test [9]; 0.863 in test [10]; 0.364 in test [11]; -0.227 in test [13]; -0.405 in test [14]. For the same molecule, the composite z-score is -0.788 in test [15]; -0.119 in [16]; 0.111 in test [17]; -0.18 in test [18]; 0.714 in test [19]; 0.621 in test [20]. Besides, the z-score is -0.509 (inactive) in test [4] and -2.02 in [12].

Source of the values: PubChem BioAssay.
